Tests used:
Format in all cases: functional
[1] = test system: Plasmodium falciparum; assay: GSK_TCMDC: Inhibition of Plasmodium falciparum 3D7 in whole red blood cells, using parasite LDH activity as an index of growth. Test compounds present at 2uM
[2] = test system: Plasmodium falciparum; assay: GSK_TCMDC: Inhibition of Plasmodium falciparum Dd2 in whole red blood cells, using parasite LDH activity as an index of growth. Test compounds present at 2uM
[3] = test system: HepG2; assay: GSK_TCMDC: Percent inhibition of human HepG2 cell line. Test compounds present at 10uM.

SMILES	Inhibition [1] [%]	Inhibition [2] [%]	Inhibition [3] [%]
CNC(=O)c1ccccc1Nc1nc(Nc2ccc(CCN3CCN(C)CC3)cc2)ncc1Cl.Cl	97	98	76
COc1c(C)[nH]c(C)c(-c2ccc(Oc3cccc(C(F)(F)F)c3)cc2)c1=O	98	96	40
Cc1cccc(C(=O)NC(NC(=S)Nc2ccc([N+](=O)[O-])cc2)C(Cl)(Cl)Cl)c1 (stereo not drawn)	96	66	14
COc1ccc(CCn2c(C3CCCCC3)nc3oc4ccccc4c(=O)c3c2=O)cc1	91	66	12
N=C(Nc1cccc(Cc2ccccc2)n1)Nc1ncccn1	90	34	51
Cc1cc(N[C@@H](CC(C)C)C(=O)NCc2cccc(F)c2)nc(NCC2CCCCC2)n1.O=C(O)C(F)(F)F	99	70	3
CCC(=O)c1c(C)n(-c2ncnc3c2nc(C)n3-c2ccc(C)cc2C)c2ccccc12	96	78	0
CC(CN(C)C)C(=O)Nc1cccc(-c2cccc(-c3nc4ccccc4[nH]3)c2)c1 (stereo not drawn)	94	25	42
Cc1cc2nc(-c3ccc(C(=O)NCc4ccc(C(C)(C)C)cc4)cc3)[nH]c2cc1C	100	59	3
COc1ccc2c(=NN=Cc3c(OC)ccc4ccccc34)cc(C)[nH]c2c1	100	85	7
CCOc1ccc(C(C)NC(=O)Nc2ccccc2)cc1OCC (stereo not drawn)	96	95	14
COc1ccc(-c2cccc(NC(=O)c3cccs3)c2)cc1CN1CCCN(C)CC1.O=C(O)C(F)(F)F	100	30	17
COc1ccc(-c2nc3c(N)nc(N)nc3nc2-c2ccccc2Cl)cc1.COc1ccc(-c2nc3nc(N)nc(N)c3nc2-c2ccccc2Cl)cc1.Cl	93	0	45
Cl.O=S(=O)(Nc1ccc2nccc(N3CCNCC3)c2c1)c1ccc2c(Cl)cccc2c1	100	2	11
CN(C)CCNc1cc(-c2cccnc2)nc(-c2ccncc2)n1	100	98	33
Cc1ccccc1-c1nc2c(CN3CCC(O)(c4ccccc4)CC3)c(O)ccc2[nH]1	92	61	27
O=C(O)C(F)(F)F.O=C1CCCN1CCCNCc1ccc(-c2ccc(-c3nc4cc(F)ccc4[nH]3)s2)cc1	100	91	19
CN1C(C)(C)CC(NC(=O)c2ccc(-c3cc4cc(Cl)c(Cl)cc4[nH]3)o2)CC1(C)C	100	43	21
Cl.NC(=O)c1cccc(Nc2nccc(Nc3ccc4[nH]c(-c5ccccc5)cc4c3)n2)c1	100	98	28
O=C(O)C(F)(F)F.c1ccc(CNCc2cccc(-c3csc(-c4nc5ccccc5[nH]4)c3)c2)cc1	100	54	24
CCN(CC)S(=O)(=O)c1ccc(C(C)NC(=O)c2ccccc2COc2ccccc2)cc1 (stereo not drawn)	100	89	0

SMILES	Inhibition [1] [%]	Inhibition [2] [%]	Inhibition [3] [%]
COCCNCc1cccc(-c2cc3nccc(Nc4ccc(Oc5ccccc5)cc4)c3cc2Cl)c1	99	99	0
COc1cc2nccc(Nc3cccc(Oc4ccccc4)c3)c2cc1OC.Cl	100	95	25
CC(C)(C)C(=O)Nc1ccc(C(=O)Nc2cccc(-c3nc4ccccc4[nH]3)c2)cc1	96	62	56
Cn1nccc1C(=O)NCCNCc1cccc(-c2ccc(-c3nc4cc(C(F)(F)F)ccc4[nH]3)cc2)c1.O=C(O)C(F)(F)F	100	98	51
OC(CNC1CCCCC1)Cn1c2ccc(Br)cc2c2cc(Br)ccc21 (stereo not drawn)	98	100	10
O=C(NCCCCCN1CCC(c2ccc(O)cc2)CC1)c1ccc(-c2ccccc2)cc1	92	0	28
CN(C)c1ccc(-c2csc(C(=O)NC3CCCCN(Cc4ccc(C(C)(C)C)cc4)C3)c2)cc1.O=C(O)C(F)(F)F (stereo not drawn)	84	55	17
Cc1ccccc1C1CCN(C2CCC(NC(=O)/C=C/c3cccc(F)c3)CC2)CC1 (stereo not drawn)	84	38	46
Oc1ccc(CCNCc2ccc(OCc3ccccc3)c(OCc3ccccc3)c2)cc1	88	9	31
O=C(O)C(F)(F)F.c1cnc2ccc(NCc3ccc(-c4ccc(CNC5CCCC5)cc4)cc3)cc2c1	97	21	27
CC(C)CNCc1ccc(-c2cccc(CN(CCN(C)C)C(=O)CCC3CCCC3)c2)cc1.O=C(O)C(F)(F)F	100	81	56
O=S(=O)(Nc1cccc(CCN2CCC(N3CCCCC3)CC2)c1)c1ccc2c(c1)OCCO2	91	5	8
CC(C)(C)[C@@H](Nc1ccc(C#N)c2ccccc12)C(=O)NC1(Cc2ccc(O)cc2)CCCC1	90	74	14
COc1ccc(C(C(=O)NC2CCN(C[C@H](O)c3ccnc4ccc(OC)cc34)CC2)N2CCN(c3ccc(F)cc3)CC2)cc1 (stereo partly drawn)	97	86	16
CN1CCCC(CN2CCN(Cc3ccc(-c4cccc(-c5nc6ccccc6[nH]5)c4)cc3)CC2)C1.O=C(O)C(F)(F)F (stereo not drawn)	100	100	57
CCc1cc(NC2CCN(C)CC2)nc(Nc2cccc(OC)c2)n1	93	37	22
CS(=O)(=O)NCCCNCc1cccc(-c2ccc(-c3nc4cc(C(F)(F)F)ccc4[nH]3)s2)c1.O=C(O)C(F)(F)F	100	51	11
Clc1ccc(Cl)c2[nH]c(CNCCCNc3nc4ccccc4[nH]3)cc12	100	39	88
COc1cccc(C(=O)NCCc2cccc(Cl)c2)c1Oc1ccccc1	97	90	28
COc1cc(NC(=O)c2ccc3oc4ccccc4c3c2)ccc1OCCN1CCCCC1.Cl	89	11	12
FC(F)(F)c1ccc2[nH]c(-c3ccc(-c4ccc(CN5CCN(c6ccncc6)CC5)cc4)s3)nc2c1.O=C(O)C(F)(F)F	100	50	97

SMILES	Inhibition [1] [%]	Inhibition [2] [%]	Inhibition [3] [%]
Cc1cccc2nc(-c3ccc(-c4ccc(CN5CCN(CCO)CC5)cc4)cc3)[nH]c12.O=C(O)C(F)(F)F	100	97	20
CN1CCN(c2ccnc3cc4ccccc4cc23)CC1	93	49	11
COc1ccc(-c2cc(C(=O)Nc3ccc4[nH]c(-c5ccccc5)nc4c3)[nH]n2)cc1.O=C(O)C(F)(F)F	90	78	77
Cc1cc(N[C@@H](Cc2ccccc2)C(=O)NCc2cccc(F)c2)nc(NCC2CCCCC2)n1.O=C(O)C(F)(F)F	100	42	43
COC(=O)c1cccc(CNCc2cccc(-c3ccc(-c4nc5ccccc5[nH]4)s3)c2)c1.O=C(O)C(F)(F)F	93	59	0
Cc1ccoc1C(=O)Nc1ccc(-c2cccc(-c3nc4cccc(C)c4[nH]3)c2)cc1	95	69	15
CN(c1ccc(NC(=O)Nc2cc(C(F)(F)F)ccc2F)cc1)c1ccnc(NCCN2CCCC2)n1.O=C(O)C(F)(F)F	93	1	94
O=C(/C=C/c1ccc(Cl)c(Cl)c1)NCCCCCN1CCCN(C(=O)Nc2ccc(Cl)cc2)CC1	100	0	21
Nc1nc(N)c2c(ccc3c2ccn3Cc2ccc(Cl)cc2)n1	100	99	100
COc1ccc(Oc2cnc(N)nc2N)c(C(C)C)c1	97	0	58
c1ccn2c(-c3ncnc(NCc4ccc5c(c4)CCO5)n3)cnc2c1	86	47	12
Cc1cc2c3c(N)nc(N)nc3ccc2n1C(C)C	93	0	70
NC1=NC(c2ccccc2)(c2ccccc2)C(=O)N1Cc1ccc(-c2ccncc2)cc1.O=CO	96	74	20
COc1cccc(C23NC(=Nc4nc5ccccc5[nH]4)NC2(c2cccc(OC)c2)NC(=Nc2nc4ccccc4[nH]2)N3)c1 (stereo not drawn)	100	99	0
CCCCc1ccc(NC(=O)Nc2ccc3c(c2)CCNCC3)cc1.Cl	95	43	16
O=C(O)C(F)(F)F.O=[N+]([O-])c1cnc(Nc2ccccc2O)nc1Nc1ccccc1O	98	80	24
Cc1cc(NC2CCN(Cc3ccccc3)CC2)nc(NCCCCc2ccccc2)n1	100	60	65
Cc1c(C(=O)N(C)C)sc2c1c(=O)n(Cc1ccccc1)c(=O)n2CC(=O)Nc1ccccc1F	97	98	13
CC(=O)Nc1ccc(C(=O)Nc2ccc(-c3cccc(-c4nc5cc(C(F)(F)F)ccc5[nH]4)c3)cc2)cn1	100	98	29
